# Sampled rows, rich in hits. Any-hit rate of the full collection: about 8.5%.
# Coupling enz: qHTS Assay for Inhibitors of Fructose-1,6-bisphosphate Aldolase from Giardia Lamblia: Coupling assay counterscreen; coupling enzyme system counterscreen, AmpLite Red fluorescence; activity change, negative = inhibition, % at 58.2 µM, hits read low; AID 2472, 2010; actives 0.67% (n = 290,000); in the data active = activity change below about -30%
#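 Coupling enzymes only (glyceraldehyde-3-phosphate) + compound, at 57.5 uM final, 10 min RT; add substrate/coupling/AmpLite Red mix, 20 min RT; fluorescence ex 525/em 598 nm. Actives flag coupling-system interference.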
# NPSR antag: qHTS Assay for Antagonists of the Neuropeptide S Receptor: cAMP Signal Transduction. CHO-NPSR cells, cAMP TR-FRET, antagonist mode. Potency, µM (highest dose often 38.3 µM), for the others: at the top dose activity change, negative = inhibition, hits mostly inhibitors. actives 1% (n = 220,000); also: potency is read from the fitted curve at half-maximal effect; nearly all actives have a fitted effect of over 50% in size
# Sfp PPTase inh: qHTS Assay for Inhibitors of Bacillus subtilis Sfp phosphopantetheinyl transferase (PPTase) | 4'-phosphopantetheinyl transferase ffp (Bacillus subtilis), Q9F4F7 | Biochemical Sfp PPTase activity, qHTS | Potency, µM, for the others: largest response in the series, negative = inhibition, most hits filed as inhibitors | actives 3.5% (n = 310,000);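 also: the enzyme is Sfp with the accession as filed and its product quenches rhodamine fluorescence; potency is read from the fitted curve at half-maximal effect; 0% = enzyme reaction without inhibitor and -100% = no enzyme wells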
#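 Sfp 15 nM + cpd, 15 min RT; start w/ rhodamine-CoA 5 uM, BHQ-2-YbbR 12.5 uM (final); 50 mM Hepes pH 7.6, 10 mM MgCl2, 0.01% NP-40, 0.01% BSA; read 525/598 nm at 0 and 30 min.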
# GoLoco inh red: qHTS Assay for Inhibitors of RGS12 GoLoco Motif Activity (Red Fluorophore); Guanine nucleotide-binding protein G(i) subunit alpha-1 (Homo sapiens), P63096; Gai1:RGS12 GoLoco peptide FP, rhodamine, 10 min; Potency, µM (doses to about 61.6 µM), for the others: at the top dose activity, negative = inhibition, actives largely listed as inhibitors; actives 0.44% (n = 230,000); AID 880, 2007; active = well fitted inhibition curve with a large enough effect, not every such curve was filed as active; inactive = no such curve, though single readings can be large or run the other way; also: potency is read from the fitted curve at half-maximal effect; nearly all actives have a fitted effect of over 30% in size
# Target sequence (P63096 whole entry, looked up): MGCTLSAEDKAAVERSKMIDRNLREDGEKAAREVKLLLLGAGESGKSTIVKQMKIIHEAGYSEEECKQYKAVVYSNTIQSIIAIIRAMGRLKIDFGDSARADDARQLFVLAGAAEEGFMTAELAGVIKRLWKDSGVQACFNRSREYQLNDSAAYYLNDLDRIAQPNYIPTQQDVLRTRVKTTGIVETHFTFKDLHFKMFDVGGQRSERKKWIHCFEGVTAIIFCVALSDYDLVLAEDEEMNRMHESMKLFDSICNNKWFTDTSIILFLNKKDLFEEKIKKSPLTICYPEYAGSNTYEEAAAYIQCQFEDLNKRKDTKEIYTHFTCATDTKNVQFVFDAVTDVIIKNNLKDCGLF
# ALDH1A1 block: qHTS Assay for Inhibitors of Aldehyde Dehydrogenase 1 (ALDH1A1) | Potency, µM (doses to about 75.3 µM), without a hit: top-dose activity, negative = inhibition, actives largely listed as inhibitors | Aldehyde dehydrogenase 1A1 (Homo sapiens), P00352 | actives 7.3% (n = 220,000) | Purified ALDH1A1, NADH fluorescence, propionaldehyde substrate; active = well fitted inhibition curve with a large enough effect, not every such curve was filed as active; inconclusive = small, poorly fitted or top-dose-only effect, or another doubt; inactive = no such curve, though single readings can be large or run the other way;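 also: potency is read from the fitted curve at half-maximal effect; plate controls were no enzyme wells and a reference inhibitor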
# KDM4E inh: qHTS Assay for Inhibitors of Human Jumonji Domain Containing 2E (JMJD2E). actives 1.6% (n = 230,000). Lysine-specific demethylase 4E (Homo sapiens), B2RXH2. Potency, µM (doses to about 57.1 µM), for the others: at the top dose activity change, negative = inhibition, hits mostly inhibitors. JMJD2E catalytic domain, FDH-coupled NADH fluorescence (FDH is formaldehyde dehydrogenase);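 also: potency is read from the fitted curve at half-maximal effect; 0% = wells with enzyme and -100% = buffer wells without enzyme; nearly all actives have a fitted effect of over 50% in size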
# The depositor's hits bear a star; ? = inconclusive; · = not tested or not shown; [ ] = remark or other dose. Unless noted, calls follow the shape of the dose curve; as a rule, active = well fitted curve in the direction sought with a large enough effect; inconclusive = small, poorly fitted or top-dose-only effect, or another doubt; inactive = no such curve, though single readings can be large; an effect the other way counts as inactive or inconclusive. Unless noted, % is scaled to controls: 0 for no effect and ±100 for the full control effect.
SMILES,Coupling enz,NPSR antag,Sfp PPTase inh,GoLoco inh red,ALDH1A1 block,KDM4E inh
COc1ccc(C(=O)NCc2nnc(SCC(=O)NC3CCCCC3)o2)cc1,·,·,7%,·,·,·
Cc1cccc(/C=N/n2c(-c3ccccn3)n[nH]c2=S)c1,-3,-9%[46.1 µM],?,·,?,-6%
Cc1oc(-c2cccc(Br)c2)[n+]([O-])c1C,0,4%,-16%,4%,?,-24%
CC(C)c1ccc(NC(=S)Nc2ccc3cn[nH]c3c2)cc1,-13,-8%,10%,8%,19µM*,?
COc1ccc(C2(O)C(=O)Nc3ccc(C)cc32)cc1OC (stereo not given),0,·,14%,·,·,·
O=C(CSc1nnnn1-c1cccc2c1CCCC2)NC1CCCC1,2,-17%[46.1 µM],6%,8%,?,3%
COc1ccccc1NC(=S)NCc1ccccc1,-1,·,11%,·,·,·
Cn1nnc(NC(=S)NC(=O)c2cc(Cl)ccc2Cl)n1,·,·,50µM*,·,·,·
COc1ccc(/C=C(\C#N)C(=O)Nc2cc(S(=O)(=O)N3CCOCC3)ccc2N2CCCC2)cc1,-1,-5%,35µM*,-5%,10µM*,-23%
Cc1ccc(NC(=O)c2sc3nc(N4CCOCC4)c4c(c3c2N)CC(C)(C)OC4)cc1,0,·,32µM*,·,·,·
CN1CCC/C1=C/C=C1\SC(=S)NC1=O,-8,-50%,28µM*,31%,?,1%
CCOC(=O)Nc1sc(=S)n(C)c1C,1,-4%[46.1 µM],16µM*,-3%,19µM*,-21%
O=C(NCCn1cccn1)C1CCC(=O)N(CCc2ccccc2)C1 (stereo not given),·,·,22%,·,·,·
NC1=NC(c2cn(-c3ccccc3)nc2-c2cccs2)n2c(nc3ccccc32)N1 (stereo not given),-1,-4%[46.1 µM],45µM*,-22%,-8%,-14%
O=C(Nc1ccncc1)c1ccc2c(c1)C(=O)N(CC1CCCO1)C2=O (stereo not given),-1,10%,21%,3%,5.6µM*,-1%
COc1ccccc1C(=O)Nc1ccnn1C1CCN(Cc2ncc[nH]2)CC1,3,·,0%,·,·,·
COC(=O)C1=C[C@@H](C(=O)OC)C2C3=C(C(=O)[C@@]2(CC(C)C)NC(=O)c2ccccc2)[C@H](C)n2c(=O)n(C)c(=O)n2[C@@H]3C1 (stereo not given in full),-3,·,5%,·,·,·
CC(=O)N/C(=N\c1nc(C)cc(C)n1)Nc1ccccc1Cl,-4,·,1%,·,·,·
CC1CCCC(NS(=O)(=O)c2ccc3c(c2)OCCO3)C1C (stereo not given),-7,-10%[7.67 µM],-14%,-4%,14µM*,-17%
Cc1ccc2c(c1)c1nnc(SCC(=O)Nc3ccc(N(C)C)cc3)nc1n2CC(=O)O,-6,·,79µM*,·,·,·
Cc1ccc(C)c(N2CCN(C(=O)CSc3ccsc3[N+](=O)[O-])CC2)c1,1,-14%,3%,39%,11µM*,-2%
CCCc1ccc(OCc2ccccc2)c2c(=O)cc(C(=O)OCC)oc12,1,-4%,23%,3%,·,2%
COc1ccccc1CCn1c(N)cc(=O)[nH]c1=O,4,·,15%,·,·,·
CC1(C)CC(=O)C(C(N)=NC(=O)c2ccc([N+](=O)[O-])cc2)=C(O)C1,4,-12%,10%,1%,8%,9%
Cc1ccc(OCc2cc(C(=O)N(C)Cc3cnn(-c4ccccc4C)c3)no2)cn1,·,·,1%,·,·,·
CCN1CCN(C(=O)C2CCN(C(=O)c3cc4sccc4n3CC)CC2)CC1,1,8%[46.1 µM],-19%,5%,-9%,-5%
CCSc1oc(-c2ccco2)nc1S(=O)(=O)c1ccc(F)cc1,-4,?,-26%,36%,25µM*,?
Cc1cccc(C)c1NC(=O)c1cn(-c2ccccc2)nc1-c1ccccc1,-2,-21%,1%,9%,11%,6%
O=C(Nc1cccc(-c2cn3c(n2)SCC3)c1)c1ccc(Br)o1,1,-10%,14%,55%,16µM*,?

# High-throughput results deposited in PubChem by National Center for Advancing Translational Sciences (NCATS).
